Molecules are shown by their SMILES. Records with an inconclusive call do not appear. A call without a number means that no potency is given here. Active and inactive are the calls of the source. The call rests on the fitted dose curve; in most records, active means well fitted inhibition curve with a large enough effect; inconclusive means small, poorly fitted or top-dose-only effect; inactive means no such curve, though single readings can be large or run the other way.
Potency means the concentration at half of the fitted maximal effect.

The assay can be described thus: Primary fluorescence-based thiol-reactive (MSTI) qHTS assay for identification of artifact compounds. (AID 1845221). Further: nearly all actives have a fitted effect of over 65% in size.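 On activity change, negative = thiol reactive: thiol-reactive compounds lower the probe fluorescence signal.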 The note with it: MSTI thiol-reactivity probe, 1 h; series mostly up to 53.8 µM. The procedure, abridged: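 qHTS titration of compound; 4 uM MSTI, PBS pH 7.4, 2% DMSO; 1 h RT, dark; fluorescence 525/598 nm; normalized to Acetyl-MSTI and MSTI; 4-parameter Hill fit.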
On the technique in general: Quantitative high-throughput screening tests each substance at several concentrations.
Turning to `O=C(O)c1ccnc2cc(C(OCCN3CCCCC3)c3ccccc3Cl)[nH]c12` (stereo not given), the Potency result is “inactive”.

Consider `CCC(C)(C#N)O[C@@H]1O[C@H](CO)[C@@H](O)[C@H](O)[C@H]1O` (stereo not given in full), for which the Potency entry was “inactive”. In the case of `COc1cc(CCNCc2ccccc2O)c(OC)cc1C#N`, the Potency entry is “inactive”. On the same count and under the same terms, next, `C=C(CO)C(=O)O[C@H]1C/C(C)=C/CC/C(CO)=C/[C@H]2OC(=O)C(=C)[C@H]12`: “inactive”; `CN1C(=O)N(c2ccc(C#N)c(C(F)(F)F)c2)C(=O)[C@]1(CO)c1ccccc1`: “inactive”. Same read-out and setting: to `C[C@@](O)(COc1ccc(C#N)cc1)C(=O)Nc1ccc(C#N)c(C(F)(F)F)c1` belongs “inactive”; to `COC(=O)C12C(=O)C(C)(O)C(=O)C1(C)C(C)=CC1C34CCC(OC3=O)C(C)(CO)C4CCC12C` (stereo not given), 2600 nM (active).

Take `CC12CCC3C(CCC4(O)CC(O)CCC34C=O)C1(O)CCC2C1=CC(=O)OC1` (stereo not given): the Potency entry was “inactive”.

As to `COC1CC(OC2CCC3(C=O)C(CCC4C3CCC3(C)C(C5=CC(=O)OC5)CCC43O)C2)OC(C)C1OC1OC(CO)C(O)C(O)C1O` (stereo not given), the Potency result was “inactive”. Still for that read-out and setting: to `OCCCCC#Cc1cncc(OC[C@@H]2CCN2)c1` belongs “inactive”; to `COC(=O)C1(C)CCC(O)C2(C)c3c(O)cc(C(C)C)cc3C(O)C(OC(C)=O)C12` (stereo not given), “inactive”.

`COC1CC(OC2CCC3(C)C(=CCC4C3CCC3(C)C(C(C)OC5OC(COC6OC(CO)C(O)C(O)C6O)C(O)C(O)C5O)CCC43O)C2)OC(C)C1OC1OC(C)C(O)C(OC)C1O` (stereo not given): the activity change, negative = thiol reactive was 0.542% [at 11.5 µM] (inactive).

`CC1=C2C[C@H]3[C@@H](CC=C4C[C@@H](O)CC[C@@]43C)[C@@H]2CC[C@]12O[C@@H]1C[C@H](C)CN[C@H]1[C@H]2C`: the Potency entry is “inactive”.

Consider `CO[C@@H]1[C@H](O)[C@@H](O[C@@H]2C[C@H]3CC[C@@H]4C(CC[C@]5(C)[C@@H](C6=CC(=O)OC6)CC[C@]45O)[C@@]3(C)[C@H](O)C2)O[C@H](C)[C@@H]1O[C@@H]1O[C@H](CO)[C@@H](O)[C@H](O)[C@H]1O` (stereo not given in full), for which the Potency result is “inactive”. In the case of `N#C[C@@H](O[C@@H]1O[C@H](CO[C@@H]2O[C@H](CO)[C@@H](O)[C@H](O)[C@H]2O)[C@@H](O)[C@H](O)[C@H]1O)c1ccccc1`, the Potency entry is “inactive”. The same measure, in the same setting: next, `CO[C@H]1[C@H](O)[C@H](O[C@H]2CC[C@]3(C)C4CC[C@]5(C)[C@H](C6=CC(=O)OC6)CC[C@]5(O)C4CC[C@@H]3C2)O[C@@H](C)[C@@H]1O` (stereo not given in full): “inactive”. The same measure, in the same setting: to `COC1CC(O[C@H]2CC[C@]3(C=O)C4CC[C@]5(C)[C@@H](C6=CC(=O)OC6)CC[C@]5(O)[C@@H]4CC[C@]3(O)C2)OC(C)C1O[C@@H]1O[C@H](CO)[C@@H](O)[C@H](O)[C@H]1O` (stereo not given in full) belongs “inactive”. Turning to `C=CC(C)(O)CC/C=C(\C)C(=O)O[C@H]1[C@H](O)[C@@H](CO)O[C@@H](OC(=O)[C@]23CCC(C)(C)CC2C2=CCC4[C@@]5(C)CC[C@H](O[C@@H]6O[C@H](CO[C@@H]7OC[C@H](O)[C@H](O)[C@H]7O[C@@H]7OC[C@@H](O)[C@H](O)[C@H]7O)[C@@H](O)[C@H](O)[C@H]6O)C(C)(C)C5CC[C@@]4(C)[C@]2(C)CC3)[C@@H]1OC1OC(C)C(O[C@@H]2OC[C@@H](O)[C@H](O[C@@H]3OC[C@@H](O)[C@H](O)[C@H]3O)[C@H]2O)C(O)C1O` (stereo not given in full), the activity change, negative = thiol reactive is 28.2% [at 11.5 µM] (inactive). For the compound `CCc1c(C(=O)C(N)=O)c2c(OCC(=O)OC)cccc2n1Cc1ccccc1`, the Potency result is “inactive”. As to `Cc1cc(C(=O)CN2CCCC2)c(C)n1-c1ccc(F)cc1`, the Potency entry was “inactive”. The same measure, in the same setting: to `COC1=CC(=O)O[C@@H](CCc2ccccc2)C1` belongs “inactive”.

Consider `C=C1[C@@H]2CC[C@@]3(C)[C@H](c4ccoc4)OC(=O)C[C@]13O[C@H]1CC(=O)C(C)(C)[C@H](C(OC(C)=O)C(=O)OC)[C@]12C` (stereo not given in full), for which the Potency result was “inactive”.

Regarding `CCN1C[C@]2(OC(=O)c3ccccc3NC(C)=O)CC[C@H](OC)[C@@]34[C@@H]2C[C@@H]([C@@H]13)[C@@]1(O)C[C@H](OC)[C@H]2C[C@@H]4[C@]1(O)[C@H]2OC`, the Potency result was “inactive”. On the same count and under the same terms, next, `COC1C(O)C(OC2CCC3(C=O)C(CCC4C3CCC3(C)C(C5=CC(=O)OC5)CCC43O)C2)OC(C)C1OC1OC(CO)C(O)C(O)C1O` (stereo not given): “inactive”. Take `C/C=C(\C)C(=O)OC1C(C)OC(OC2C(C)OC(OC3CCC4(C)C(=CCC5C4CCC4(C)C(C(C)OC6OC(COC7OC(CO)C(O)C(O)C7O)C(O)C(O)C6O)CCC54O)C3)CC2OC)C(O)C1OC` (stereo not given): the activity change, negative = thiol reactive was 16.4% [at 11.5 µM] (inactive).

The record behind these values is PubChem BioAssay (NCATS).
